Laboratory results: PubChem BioAssay AID743025 (Vanderbilt Specialized Chemistry Center, 2013)
Activity calls are given as the source filed them.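 Rule for the calls: active = IC50 below 10 µM at human M5 in a calcium flux test, acting as a negative modulator; inactive = the rest.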

target: Muscarinic acetylcholine receptor M5 (Homo sapiens) (UniProt P08912); test: inhibition of ACh-evoked M5 calcium signal – cell-based, single concentration, human M5 (AID 743025); details: CHO-K1 hM5, ACh EC80 calcium flux, Fluo-4; at 10 µM; hits give low values
Sequence (P08912 whole entry, looked up): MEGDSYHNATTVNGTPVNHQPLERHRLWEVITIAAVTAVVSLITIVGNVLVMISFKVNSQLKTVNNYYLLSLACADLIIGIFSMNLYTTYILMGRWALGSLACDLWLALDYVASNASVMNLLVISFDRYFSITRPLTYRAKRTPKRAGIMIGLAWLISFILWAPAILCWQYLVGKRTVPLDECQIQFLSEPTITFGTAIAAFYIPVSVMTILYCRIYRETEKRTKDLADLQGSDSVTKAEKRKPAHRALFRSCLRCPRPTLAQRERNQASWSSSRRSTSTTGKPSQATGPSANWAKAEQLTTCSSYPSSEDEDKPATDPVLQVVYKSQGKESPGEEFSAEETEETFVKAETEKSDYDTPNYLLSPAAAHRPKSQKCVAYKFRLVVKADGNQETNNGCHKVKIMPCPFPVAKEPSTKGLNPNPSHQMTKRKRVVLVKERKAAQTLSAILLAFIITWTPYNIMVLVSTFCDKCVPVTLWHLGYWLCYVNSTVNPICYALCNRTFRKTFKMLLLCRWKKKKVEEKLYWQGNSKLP

SMILES	activity remaining
O=C(c1ccccc1F)N1CCN2C(=O)c3ccccc3C12c1ccccc1 (configuration not stated)	85.8% (inactive)
COc1ccc(C23c4ccccc4C(=O)N2CCN3C(=O)c2cccc(C)c2)cc1 (configuration not stated)	61.1% (inactive)
O=C(c1ccc(SC(F)(F)F)cc1)N1CCN2C(=O)c3ccccc3C12c1ccc(Cl)cc1 (configuration not stated)	4.43% (active)
Cc1ccc(C(=O)N2CCN3C(=O)c4ccccc4C23c2ccc(F)cc2)cc1 (configuration not stated)	67.9% (inactive)
O=C(c1ccccn1)N1CCN2C(=O)c3ccccc3C12c1ccccc1 (configuration not stated)	100% (inactive)
O=C(c1cc(Cl)cc(Cl)c1)N1CCN2C(=O)c3ccccc3C12c1ccccc1 (configuration not stated)	5.4% (active)
O=C(c1ccc(C(F)(F)F)cc1)N1CCN2C(=O)c3ccccc3C12c1ccc(Cl)cc1 (configuration not stated)	2.04% (active)
O=C(c1ccccc1)N1CCN2C(=O)c3ncccc3C12c1ccccc1 (configuration not stated)	78.7% (inactive)
O=C(Nc1ccc(Cl)cc1)N1CCCN2C(=O)c3ccccc3C12c1ccccc1 (configuration not stated)	84.5% (inactive)
COc1ccc(C23c4ccccc4C(=O)N2CCN3C(=O)c2cccc(C(F)(F)F)c2)cc1 (configuration not stated)	47.9% (active)
O=C(c1ccc(C(F)(F)F)cc1)N1CCN2C(=O)c3ccccc3C12c1ccccc1 (configuration not stated)	1.06% (active)
Cc1ccc(C(=O)N2CCN3C(=O)c4ccccc4C23c2ccc(C)cc2)cc1 (configuration not stated)	49.1% (active)
O=C(c1ccc(Cl)c(Cl)c1)N1CCN2C(=O)c3ccccc3C12c1ccccc1 (configuration not stated)	30.5% (active)
O=C1c2ccccc2C2(c3ccccc3)N1CCN2C(=S)Nc1cccc(Cl)c1 (configuration not stated)	93% (inactive)
O=C(c1ccc(F)c(F)c1)N1CCc2ccccc2C1c1ccc(Cl)cc1 (configuration not stated)	67.4% (inactive)
O=C(c1ccc(F)cc1Cl)N1CCN2C(=O)c3ccccc3C12c1ccccc1 (configuration not stated)	64.1% (inactive)
O=C1c2ccccc2C2(c3ccccc3)Nc3ccccc3N12 (configuration not stated)	81.8% (inactive)
O=C(NCCNC(=O)c1ccccc1C(=O)c1ccc(F)cc1)c1ccccc1	86.1% (inactive)
O=C(c1ccc2c(c1)OCO2)N1CCN2C(=O)c3ccccc3C12c1ccc(Cl)cc1 (configuration not stated)	8.65% (active)

SMILES	activity remaining
O=C(c1ccc(Oc2ccccc2)cc1)N1CCN2C(=O)c3ccccc3C12c1ccccc1 (configuration not stated)	75.1% (inactive)
O=C(c1cccc(C(F)(F)F)c1)N1CCN2C(=O)c3ncccc3C12c1ccccc1 (configuration not stated)	76.6% (inactive)
O=C(c1ccc(F)c(F)c1)N1CCN2C(=O)c3ccccc3C12c1ccccc1 (configuration not stated)	0.88% (active)
COc1ccc(C(=O)N2CCN3C(=O)c4ccccc4C23c2ccc(Cl)cc2)cc1F (configuration not stated)	74% (inactive)
O=C(c1ccc(F)c(F)c1)N1CCN2C(=O)c3ccccc3C12c1ccc(O)cc1 (configuration not stated)	65.9% (inactive)
CSc1ccc(C23c4ccccc4C(=O)N2CCN3C(=O)c2ccc(F)c(F)c2)cc1 (configuration not stated)	14.6% (active)
O=C(c1cccnc1)N1CCN2C(=O)c3ccccc3C12c1ccccc1 (configuration not stated)	74.8% (inactive)
COc1cccc(C(=O)N2CCN3C(=O)c4ccccc4C23c2ccc(Cl)cc2)c1 (configuration not stated)	17.5% (active)
O=C(c1ccc(F)cc1)N1CCN2C(=O)c3ccccc3C12c1ccc(F)cc1 (configuration not stated)	69.7% (inactive)
O=C(c1ccc(C(=O)C(F)(F)F)cc1)N1CCN2C(=O)c3ccccc3C12c1ccccc1 (configuration not stated)	90% (inactive)
O=C(c1ccc(SC(F)(F)F)cc1)N1CCN2C(=O)c3ncccc3C12c1ccccc1 (configuration not stated)	62.1% (inactive)
O=C1CCC2(c3ccccc3)Nc3ccccc3N12 (configuration not stated)	81.8% (inactive)
N#CC1(c2ccccc2)CCCN1C(=O)c1ccccc1 (configuration not stated)	84.8% (inactive)
Cc1ccc(C(=O)N2CCN3C(=O)c4ccccc4C23c2ccc(Cl)cc2)cc1 (configuration not stated)	17.9% (active)
Cc1cccc(C(=O)N2CCN3C(=O)c4ccccc4C23c2ccccc2)c1 (configuration not stated)	52.7% (active)
O=C(c1ccc2c(c1)CCO2)N1CCN2C(=O)c3ccccc3C12c1ccc(Cl)cc1 (configuration not stated)	71.1% (inactive)
O=C(c1ccccc1)N1CCN2C(=O)c3ccccc3C12c1ccc(F)cc1 (configuration not stated)	67.6% (active)
O=C(c1ccc(F)cc1F)N1CCN2C(=O)c3ccccc3C12c1ccccc1 (configuration not stated)	69% (inactive)
